Assay outcomes as filed in PubChem.
Shown is part of a subset that was picked to be rich in hits.
CBX7 inh – blocks human CBX7 binding to H3K27me3 peptide; O95931; AlphaScreen His6-CBX7 / biotin-H3K27me3 peptide binding; hits give low values; normalised signal (fraction of DMSO) (test concentration not listed); hit rate 1.1% among 66,000; AID 1224903; in the data active = normalised signal below about 0.5
Target sequence (O95931 whole entry, looked up): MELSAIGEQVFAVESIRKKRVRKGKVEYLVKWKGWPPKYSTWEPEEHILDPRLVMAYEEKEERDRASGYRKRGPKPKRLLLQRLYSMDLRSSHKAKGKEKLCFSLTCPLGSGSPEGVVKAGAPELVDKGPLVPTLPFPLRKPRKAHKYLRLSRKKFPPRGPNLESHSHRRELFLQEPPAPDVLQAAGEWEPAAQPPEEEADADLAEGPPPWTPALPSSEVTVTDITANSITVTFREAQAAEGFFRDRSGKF
Active calls of the source: *.

SMILES	CBX7 inh
CC1CCN(S(=O)(=O)c2ccc(C(=O)Nc3nnc(C4CC4)o3)cc2)CC1	0.74
CC1CC(C)CN(S(=O)(=O)c2ccc(C(=O)Nc3nnc(-c4ccc(Cl)s4)o3)cc2)C1 (stereo not drawn)	0.395*
COc1ccccc1NC(CNS(=O)(=O)c1ccccc1)c1ccccc1 (stereo not drawn)	0.47*
CCOc1ccc(NC(=O)N(CCN2CCOCC2)C2CCN(C(C)=O)CC2)cc1	0.985
Cc1nnc(Nc2ccc(S(=O)(=O)Nc3nccs3)cc2)c2ccccc12	0.492*
CC(=O)NC(CCS(C)(=O)=O)C(=O)Nc1cc(F)ccc1C (stereo not drawn)	1
CCCCN(CC)S(=O)(=O)c1ccc(C(=O)Nc2nnc(-c3cccs3)o2)cc1	0.902
CCn1c(=O)cc(OCC(=O)Nc2cccc(OC)c2)c2ccccc21	0.816
O=C(Nc1ccc(F)cc1)C(Cc1ccccc1)NS(=O)(=O)c1ccc(Br)s1 (stereo not drawn)	0.764
Cc1nc(-n2nnc3cc(C)c(C)cc32)c2c3c(sc2n1)CCC3	1.07
Cc1nnc(NC(=O)CSc2nnc(Cc3cc(=O)[nH]c(=O)[nH]3)n2-c2ccc(Cl)cc2)s1	1.01
Cc1cc(C)c2nc(N3CCC(C(=O)N4CCCCC4)CC3)sc2c1	0.972
CCN(Cc1ccccc1)S(=O)(=O)c1ccc(C(=O)Nc2nnc(C)o2)cc1	0.00312*
CCOc1ccc(NC(=O)COc2cc(=O)n(C)c3ccccc23)cc1	0.81
CCS(=O)(=O)NC(C)C(c1cccs1)N1CCN(c2ccc(OC)cc2)CC1 (stereo not drawn)	0.826
O=C(NCc1ccc2c(c1)OCO2)c1ccc2c(c1)ncn2-c1ccc(F)cc1F	0.976
Cc1cccc(OCCn2c(NC(=O)c3ccccc3Cl)nc3ccccc32)c1	0.34*
Cc1cccc(CN2C(=O)CSc3ccc(C(=O)NCC4COc5ccccc5O4)cc32)c1 (stereo not drawn)	0.968
CCCCn1nnc2c(=O)c3c(=O)n(C)c(=O)n(C)c3[nH]c21	1.03
COc1ccc(CN2C(=O)c3ccccc3C2C(=O)NC2CCCC2)cc1 (stereo not drawn)	0.955
CCCc1cc(-c2nc(-c3cccc([N+](=O)[O-])c3)cs2)ccn1	0.429*
CC(NS(=O)(=O)c1ccc(F)cc1)C(c1cccs1)N1CCN(C)CC1 (stereo not drawn)	1
Cc1nc2cc(NC(=O)c3ccc(S(=O)(=O)N(C)Cc4ccccc4)cc3)ccc2s1	0.947
COc1ccccc1-n1c2c(cc(C(=O)N3CCC(C)CC3)c1=O)C(=O)CC(C)(C)C2	1.01
Clc1ccc(-c2csc3ncnc(Oc4ccc(OCc5ccccc5)cc4)c23)cc1	1.01
SMILES	CBX7 inh
COc1ccc2[nH]c(C)c(CCNCC(C)Cc3ccc4c(c3)OCO4)c2c1 (stereo not drawn)	0.343*
Cc1cc(Cl)ccc1OCCCC(=O)N1c2ccc(F)cc2CCC1C (stereo not drawn)	1
Cc1cccc(C)c1N(C)S(=O)(=O)c1ccc2[nH]cc(C(=O)NCc3ccccn3)c(=O)c2c1	1.05
COc1ccc(C(c2sc3nc(C)nn3c2O)N2CCc3ccccc3C2)cc1OC (stereo not drawn)	0.976
COc1ccccc1Nc1nc(-c2ccccc2Cl)nc2ccccc12	1.28
O=C(NCc1ccc(F)cc1)C1CCN(S(=O)(=O)c2cccc3cccnc23)CC1	0.834
O=C(Nc1nnc(-c2cccs2)o1)c1ccc(S(=O)(=O)N2CCCCC2)cc1	0.827
COc1ccc(-n2c3c(cc(C(=O)Nc4ccc(OC)cc4OC)c2=O)C(=O)CC(C)(C)C3)cc1	1.12
CCOc1ccc2nc(N3CCCC(C(=O)NC4CCN(Cc5ccccc5)CC4)C3)sc2c1 (stereo not drawn)	0.902
CCc1ccc2oc(-c3ccc(NC(=O)c4ccccc4)cc3)nc2c1	0.849
Cc1ccc(N2C(=O)CC(C(C)c3ccccc3)C2=O)cc1Br (stereo not drawn)	1.03
CCCCNC(=O)c1ccc2nc(-c3ccco3)c(-c3ccco3)nc2c1	0.75
c1ccc2[nH]c(-c3c[nH]c4ccccc34)nc2c1	0.86
O=C(Nc1ccc(Br)cc1)c1ccccc1C(=O)c1ncc[nH]1	1.06
Cc1ccc2c(c1)Oc1cc([N+](=O)[O-])cc(Oc3cccc(Cl)c3Cl)c1C(=O)N2	0.198*
O=C(Nc1nnc(-c2ccccc2Cl)o1)c1ccc(S(=O)(=O)N2CCCC2)cc1	0.893
Cc1nc2sc(C(c3cccs3)N3CCN(C)CC3)c(O)n2n1 (stereo not drawn)	0.963
CCc1ccc(NC(=O)C2CC(c3ccc(F)cc3)=NO2)cc1 (stereo not drawn)	1.05
CC(C)Oc1ccccc1NC(=O)CSc1nnc(-c2ccco2)n1-c1ccccc1	0.698
CCOC(=O)c1cnc2ccc(C)cc2c1Nc1ccc(N(CC)CC)cc1	0.417*
Cc1[nH]c2ccc(-c3nnc(SCCO)n3-c3ccccc3)cc2c1C	0.801
COc1ccc2c(c1)c(CC(=O)Nc1ccccn1)c(C)n2C(=O)c1ccc(Cl)cc1	0.414*
COc1ccc(-c2csc(NC(=O)c3ccccc3)n2)cc1	1.03
O=C(Nc1nc(-c2ccccn2)cs1)c1ccc(Oc2ccccc2)cc1	0.116*
